Experimental data reported in the supplement of paper PMC6555819.

Columns and labels:
Test in all cases: PBM binding z-score (relative to random genomic background probes); higher = stronger binding; sequences stand for … in GC…GCGATTGACAGCGTAGAATGAAGG
[1] = tested on: PPARg:RXRa DBDmut IVT, anti-RXR (DBD mutation: RXRa K156A/R161A, NR concentration 270 nM, RXRa partner concentration 90 nM)
Method in brief: (§1)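 Binding buffer was PBS pH 7.4 with 2% milk, 0.02% Triton X-100, 1 mM DTT, 0.2 mg/mL BSA and 0.4 mg/ml salmon testes DNA. In it, ligand-free nuclear receptor dimers were incubated 1 h on custom Agilent 4×180K protein-binding microarrays carrying double-stranded probes. Antibodies against each partner (one per run) detected binding, and z-scores were calculated against random background probes after regression normalization of scanned fluorescence.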

[2] = tested on: PPARg:RXRa IVT, anti-PPARg (NR concentration 270 nM, RXRa partner concentration 90 nM)
Method in brief: as §1

[3] = tested on: PPARg DBDmut:RXRa IVT, anti-PPARg (DBD mutation: PPARg1 K132A/R137A, NR concentration 270 nM, RXRa partner concentration 90 nM)
Method in brief: as §1

[4] = tested on: PPARg DBDmut IVT, anti-PPARg (DBD mutation: PPARg1 K132A/R137A, NR concentration 270 nM)
Method in brief: as §1

[5] = tested on: PPARg homodimer (NR concentration 180 nM)
Method in brief: as §1

[6] = tested on: PXR:RXRa (NR concentration 270 nM, RXRa partner concentration 90 nM)
Method in brief: as §1

[7] = tested on: PXR homodimer (NR concentration 270 nM)
Method in brief: as §1

[8] = tested on: RARa:RXR (NR concentration 270 nM, RXRa partner concentration 90 nM)
Method in brief: as §1

[9] = tested on: RARa homodimer (NR concentration 270 nM)
Method in brief: as §1

[10] = tested on: RARb homodimer (NR concentration 270 nM)
Method in brief: as §1

[11] = tested on: RARg:RXRa (NR concentration 270 nM, RXRa partner concentration 90 nM)
Method in brief: as §1

[12] = tested on: RARg homodimer (NR concentration 270 nM)
Method in brief: as §1

[13] = tested on: RXRa DBDmut IVT, anti-RXR (DBD mutation: RXRa K156A/R161A, NR concentration 90 nM)
Method in brief: as §1

[14] = tested on: RXRa homodimer (NR concentration 180 nM)
Method in brief: as §1

[15] = tested on: THRa:RXRa (NR concentration 90 nM, RXRa partner concentration 90 nM)
Method in brief: as §1

[16] = tested on: THRa homodimer (NR concentration 90 nM)
Method in brief: as §1

[17] = tested on: VDR:RXRa (NR concentration 270 nM, RXRa partner concentration 90 nM)
Method in brief: as §1

[18] = tested on: VDR homodimer (NR concentration 270 nM)
Method in brief: as §1

[19] = tested on: RARb:RXRa (NR concentration 270 nM, RXRa partner concentration 90 nM)
Method in brief: as §1

Sequence	PBM binding z-score [1]	PBM binding z-score [2]	PBM binding z-score [3]	PBM binding z-score [4]	PBM binding z-score [5]	PBM binding z-score [6]	PBM binding z-score [7]	PBM binding z-score [8]	PBM binding z-score [9]	PBM binding z-score [10]	PBM binding z-score [11]	PBM binding z-score [12]	PBM binding z-score [13]	PBM binding z-score [14]	PBM binding z-score [15]	PBM binding z-score [16]	PBM binding z-score [17]	PBM binding z-score [18]	PBM binding z-score [19]
ATCGAATGGTCGAAGGTGAGTATACCCACCCGAA	-0.883	0.182	0.483	0.223	0.138	-0.0379	-0.408	0.334	0.141	0.0928	0.392	0.497	-0.884	0.585	0.0175	-0.459	-0.0843	-0.194	
AGTCAAAGTTGATCTAGGTAACGTAAGATATGCT	0.813	2.74	0.517	1.07	-0.371	-0.212	-0.146	-0.0598	-0.276	-0.057		0.579	-0.227	0.191	1.36	-0.0633		-0.278	0.672
TTACGAAGGTGAAAGGTCGTTGATGCACGCCTTG	2.05	4.53	0.416	0.212	1.39	3.77	0.289	5.13	0.203	2.49	4.08	2.19	0.342	5.5	2.33	0.141	3.25	1.25	
CAAACTAGGTCACAGAGGTCAACGTCCGTGCGTA	8.84	9.29	4.63	5.15	4.43	6.82	8.28	7.23	2.74	5.75	7.28	8.09	3.2	7.63	4.9	3.25	7.74	5.58	
CCTACTGGGCCAAGGTCATTGAGCAGTCAAAGCA	3.78	4.64	0.0966	0.249	1.29	3.5	1.2	3.64	-0.199	3.03		3.23	1.23	3.66	3.23	2.18		2.65	3.21
CCGACTGGGGCAACGGTTACCATACTCAGTACGA	3.8	3.87	-0.196	-0.486	0.34	-0.591	-0.155	-0.576	-0.579	0.463		0.749	-0.399	0.0122	-0.149	-0.243		-0.248	0.784
CGAACTAGGTCAGAACAGGACATTGAAGGATGAT	7.08	7.32	2.82	2.2	1.27	1.96	0.214	1.66	0.708	2.12	2.57	3.4	0.96	1.41	3.72	0.36	1.59	0.369	
CCTACTGGGCCAAAGGCCATTGATTCCAATGCTC	3.67	4.27	-1.16	-0.289	0.544	-0.131	-0.371	0.0662	-0.609	0.736		0.568	-0.726	-0.132	-0.0621	-0.567		-0.468	0.924
ATCGAAAGGTCGAAAGTGAGTATACCCACCCGAA	-0.0216	1.35	1.11	0.905	0.0924	2.02	0.265	2.62	0.478	1.74		3.15	1.22	3.52	1.51	-0.286		0.782	3.19
CGAACTAGGACATCCAGGACAGTGAATACATTGA	5.1	4.07	0.493	0.652	0.302	-0.363	0.206	0.00684	0.136	0.243	0.252	0.695	0.592	0.0939	1.78	1.4	-0.0982	0.467	
TGTCAAAGTTCTAAGGTAACGTAAGTATCCACAC	-0.558	1.37	1.07	0.895	0.299	0.23	0.0534	1.09	0.0558	0.168		0.585	-0.0657		2.88	2.43		-0.114	0.779
GCTGCTAGGTCAACTGAGGGTCAGCTAAAGCTCG	4.93	4.17	-0.389	-0.635	4.56	4.5	-0.492	5.93	0.262	5.18		6.85	1.67	4.59	4.16	1.47		1.36	4.83
CCTTACGGGTAACTCCAGGTTATAGCATCGGAGT	0.404	0.565	0.241	-0.665	0.705	0.705	0.14	0.64	0.018	0.239		0.528	-0.483	0.381	3.22	0.292		0.21	0.315
TAGCCTAGGTCATTGGGCTAGTATAGTACGCATC	1.65	3.11	0.176	-0.547	0.811	1.4	-0.602	1.91	-0.44	2.59		4.2	1.47	2.84	2.71	0.251		0.989	3.46
CAAACCAGGTCACGAAAGGTCAAAGTCGAATGAC	6.74	7.37	0.599	1.79	6.46	7.33	5.57	8.04	4.58	5.97		9.05	2.9		5.23	3.86		4.47	5.74
TAGCCTAGGTCAGATCGGGCCAGTCTACGCTATA	0.403	1.41	-0.912	-0.787	-0.159	1.18	-0.895	1.05	-1.11	2.16	2.51	3.36	-0.601	1.31	4.1	-0.0683	0.668	-0.368	
